Measured values taken from PubChem BioAssay (NCATS).
Results filed as inconclusive are left out. Entries that show only a call come without a potency. Calls of active or inactive are those of the source. Calls come from the whole dose curve; as a rule, active = well fitted inhibition curve with a large enough effect; inconclusive = small, poorly fitted or top-dose-only effect; inactive = flat fitted curve, though single readings scatter.

system: CP305; test: qHTS profiling for inhibitors of Plasmodium falciparum proliferation (AID 504749); note: nearly all actives have a fitted effect of over 60% in size; conditions: P. falciparum in erythrocytes, SYBR Green DNA, 72 h; series mostly up to 28.7 µM
How it was run: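 P. falciparum-infected erythrocytes (0.3% parasitemia, 2.5% hematocrit final) were exposed to compounds for 72 h at 37 C in 5% CO2, then lysed with SYBR Green buffer overnight at room temperature; parasite DNA fluorescence was normalized to artemisinin and DMSO controls.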

Row | SMILES | Potency
1 | CCCOC(=O)c1ccccc1O | inactive
2 | COc1cc2c(cc1OC)[C@@H](Cc1cc(OC)c(OC)c(OC)c1)[N+](C)(CCCOC(=O)CC/C=C/CCC(=O)OCCC[N+]1(C)CCc3cc(OC)c(OC)cc3[C@H]1Cc1cc(OC)c(OC)c(OC)c1)CC2 (some centres undefined) | inactive
3 | OC[C@H]1O[C@@](CO)(O[C@H]2O[C@H](CO)[C@@H](O)[C@H](O)[C@H]2O)[C@@H](O)[C@@H]1O | inactive
4 | CCC(Cc1c(I)cc(I)c(O)c1I)C(=O)O (centres undefined) | inactive
5 | Nc1ncnc2c1ncn2CCOCP(=O)(O)O | inactive
6 | O=C(O)CCC/C=C\C[C@@H]1[C@@H](/C=C/[C@@H](O)COc2cccc(Cl)c2)[C@H](O)C[C@@H]1O | inactive
7 | N=C(N)n1cccn1 | inactive
8 | CCSc1ccc2c(c1)N(CCCN1CCN(C)CC1)c1ccccc1S2 | inactive
9 | CC(C)c1nc(N(C)S(C)(=O)=O)nc(-c2ccc(F)cc2)c1/C=C/C(O)CC(O)CC(=O)O (centres undefined) | inactive
10 | CCOC(C)OCC | inactive
11 | NCCN | inactive
12 | CC(CC=O)CCCC(C)(C)O (centres undefined) | inactive
13 | CC(C)(COP(=O)(O)OP(=O)(O)OC[C@H]1O[C@@H](n2cnc3c(N)ncnc32)[C@H](O)[C@@H]1OP(=O)(O)O)C(O)C(=O)NCCC(=O)NCCS (some centres undefined) | inactive
14 | O=C1c2ccccc2CN2C(=O)c3ccccc3CN12 | inactive
15 | O=C1c2ccccc2C(=O)C1c1ccc(F)cc1 | inactive
16 | CNC(=O)C[C@@H](N)C(=O)N[C@@H](C(=O)N[C@@H]1C(=O)N2[C@@H]1SC(C)(C)[C@@H]2C(=O)O)c1ccc(O)cc1 | inactive
17 | CCCCCc1ccc(C)cc1O | inactive
18 | C=CC(C)(O)CC/C=C(\C)CCC=C(C)C (centres undefined) | inactive
19 | Cc1ccc(S(=O)(=O)NCl)cc1 | inactive
20 | CN1c2c(nc(N)[nH]c2=O)NCC1CNc1ccc(C(=O)NC(CCC(=O)O)C(=O)O)cc1 (centres undefined) | inactive

Row | SMILES | Potency
21 | NC(=O)[C@@H]1CCCN1C(=O)[C@H](Cc1cnc[nH]1)NC(=O)[C@@H]1CCC(=O)N1 | inactive
22 | CN(C)CCOc1ccc(/C(=C(/CCCl)c2ccccc2)c2ccccc2)cc1 | inactive
23 | CC1(O)CCC(C(C)(C)O)CC1 (centres undefined) | inactive
24 | COc1ccccc1N1CCN(CCCC(=O)c2ccc(F)cc2)CC1 | inactive
25 | CC(C)[C@@H](N)C(=O)O | inactive
26 | CN(C)c1ccc(C(=C2C=CC(=[N+](C)C)C=C2)c2c(O)c(S(=O)(=O)[O-])cc3cc(S(=O)(=O)O)ccc23)cc1 | inactive
27 | COc1cc(S(C)=O)ccc1-c1nc2ncccc2[nH]1 (centres undefined) | inactive
28 | Oc1cc(O)cc(O)c1 | inactive
29 | N[C@H](CC(=O)O)C(=O)O | inactive
30 | C/C=C/C=C/C(=O)O | inactive
31 | C=C(C)C1CC=C(C)CC1 (centres undefined) | inactive
32 | Nc1ncnc2c1ncn2[C@H]1CC[C@@H](CO)O1 | inactive
33 | NCC[C@H](O)C(=O)N[C@@H]1C[C@H](N)[C@@H](O[C@H]2O[C@H](CN)CC[C@H]2N)[C@H](O)[C@H]1O[C@H]1O[C@H](CO)[C@@H](O)[C@H](N)[C@H]1O | inactive
34 | [O]=[Bi][O]C(=O)[O][Bi]=[O] | inactive
35 | Cc1c(Cl)cccc1Nc1ncccc1C(=O)O | inactive
36 | CC1(C)S[C@@H]2[C@H](NC(=O)C3(N)CCCCC3)C(=O)N2[C@H]1C(=O)O | inactive
37 | CCCCCCCCCCCC(=O)OCC(O)CO (centres undefined) | inactive
38 | COc1ccc(C(=O)c2ccc(C)cc2)c(O)c1 | inactive
39 | O=C1NCCN1c1ncc([N+](=O)[O-])s1 | inactive
